Results taken from ChEMBL document CHEMBL1961873, “Compounds: GSK PKIS; Assays: Nanosyn kinase panel” (2012).

Columns and labels:
[1] = molecular target: Death-associated protein kinase 1 (Homo sapiens) (UniProt P53355); settings: at 1 µM;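 also: each value is a mean inhibition figure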
[2] = molecular target: T1, Serine/threonine-protein kinase DCLK2 (Homo sapiens) (UniProt Q8N568); settings: at 0.1 µM
T1 sequence (whole entry): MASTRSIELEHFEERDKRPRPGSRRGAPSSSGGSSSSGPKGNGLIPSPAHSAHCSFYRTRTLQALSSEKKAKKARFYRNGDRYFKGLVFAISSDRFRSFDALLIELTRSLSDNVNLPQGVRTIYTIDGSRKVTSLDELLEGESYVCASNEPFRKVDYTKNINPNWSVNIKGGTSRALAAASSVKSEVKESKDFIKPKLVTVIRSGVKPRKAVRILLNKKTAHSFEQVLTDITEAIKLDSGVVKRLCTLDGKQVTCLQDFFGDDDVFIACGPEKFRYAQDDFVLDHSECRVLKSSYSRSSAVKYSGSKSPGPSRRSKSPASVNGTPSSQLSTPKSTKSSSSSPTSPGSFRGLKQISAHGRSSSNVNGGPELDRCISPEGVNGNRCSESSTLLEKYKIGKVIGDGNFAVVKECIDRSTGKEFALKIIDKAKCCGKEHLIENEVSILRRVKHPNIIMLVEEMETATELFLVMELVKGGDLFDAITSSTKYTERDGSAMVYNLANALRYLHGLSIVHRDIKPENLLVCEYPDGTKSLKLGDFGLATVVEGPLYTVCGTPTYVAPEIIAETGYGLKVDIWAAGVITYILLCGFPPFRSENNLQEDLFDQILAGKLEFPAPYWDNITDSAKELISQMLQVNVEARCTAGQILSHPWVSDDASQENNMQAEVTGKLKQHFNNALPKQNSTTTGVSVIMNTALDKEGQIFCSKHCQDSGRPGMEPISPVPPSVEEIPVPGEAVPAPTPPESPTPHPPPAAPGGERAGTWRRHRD

[3] = molecular target: T1, Serine/threonine-protein kinase DCLK2 (Homo sapiens); settings: at 1 µM
[4] = molecular target: MAP kinase-activated protein kinase 2 (Homo sapiens) (UniProt P49137); settings: at 0.1 µM
Sequence of MAP kinase-activated protein kinase 2 (Homo sapiens) (P49137 whole entry, looked up): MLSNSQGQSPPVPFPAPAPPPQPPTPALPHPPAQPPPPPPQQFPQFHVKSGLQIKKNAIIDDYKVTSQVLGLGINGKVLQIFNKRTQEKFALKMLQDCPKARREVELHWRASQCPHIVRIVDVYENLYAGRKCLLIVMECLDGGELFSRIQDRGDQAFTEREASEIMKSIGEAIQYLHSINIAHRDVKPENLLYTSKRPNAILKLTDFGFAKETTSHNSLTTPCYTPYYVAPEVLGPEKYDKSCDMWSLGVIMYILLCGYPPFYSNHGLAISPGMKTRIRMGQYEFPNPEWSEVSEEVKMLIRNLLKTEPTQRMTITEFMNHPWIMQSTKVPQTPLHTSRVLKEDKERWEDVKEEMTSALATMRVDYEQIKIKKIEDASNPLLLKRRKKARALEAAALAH

[5] = molecular target: MAP kinase-activated protein kinase 2 (Homo sapiens) (UniProt P49137); settings: at 1 µM
[6] = molecular target: MAP kinase-activated protein kinase 3 (Homo sapiens) (UniProt Q16644); settings: at 0.1 µM
Sequence of MAP kinase-activated protein kinase 3 (Homo sapiens) (Q16644 whole entry, looked up): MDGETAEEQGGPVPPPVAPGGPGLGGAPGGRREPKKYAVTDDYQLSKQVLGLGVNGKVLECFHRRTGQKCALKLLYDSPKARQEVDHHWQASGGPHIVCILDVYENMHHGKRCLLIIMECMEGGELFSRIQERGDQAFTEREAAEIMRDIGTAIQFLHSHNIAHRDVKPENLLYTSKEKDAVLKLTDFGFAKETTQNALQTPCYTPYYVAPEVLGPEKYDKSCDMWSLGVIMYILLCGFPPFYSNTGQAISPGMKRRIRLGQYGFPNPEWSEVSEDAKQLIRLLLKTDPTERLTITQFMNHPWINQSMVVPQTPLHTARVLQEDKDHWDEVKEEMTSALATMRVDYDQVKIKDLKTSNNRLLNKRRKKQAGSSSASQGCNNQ

[7] = molecular target: MAP kinase-activated protein kinase 3 (Homo sapiens) (UniProt Q16644); settings: at 1 µM
[8] = molecular target: Serine/threonine-protein kinase MARK1 (Homo sapiens) (UniProt Q9P0L2); settings: at 0.1 µM
Sequence of Serine/threonine-protein kinase MARK1 (Homo sapiens) (Q9P0L2 whole entry, looked up): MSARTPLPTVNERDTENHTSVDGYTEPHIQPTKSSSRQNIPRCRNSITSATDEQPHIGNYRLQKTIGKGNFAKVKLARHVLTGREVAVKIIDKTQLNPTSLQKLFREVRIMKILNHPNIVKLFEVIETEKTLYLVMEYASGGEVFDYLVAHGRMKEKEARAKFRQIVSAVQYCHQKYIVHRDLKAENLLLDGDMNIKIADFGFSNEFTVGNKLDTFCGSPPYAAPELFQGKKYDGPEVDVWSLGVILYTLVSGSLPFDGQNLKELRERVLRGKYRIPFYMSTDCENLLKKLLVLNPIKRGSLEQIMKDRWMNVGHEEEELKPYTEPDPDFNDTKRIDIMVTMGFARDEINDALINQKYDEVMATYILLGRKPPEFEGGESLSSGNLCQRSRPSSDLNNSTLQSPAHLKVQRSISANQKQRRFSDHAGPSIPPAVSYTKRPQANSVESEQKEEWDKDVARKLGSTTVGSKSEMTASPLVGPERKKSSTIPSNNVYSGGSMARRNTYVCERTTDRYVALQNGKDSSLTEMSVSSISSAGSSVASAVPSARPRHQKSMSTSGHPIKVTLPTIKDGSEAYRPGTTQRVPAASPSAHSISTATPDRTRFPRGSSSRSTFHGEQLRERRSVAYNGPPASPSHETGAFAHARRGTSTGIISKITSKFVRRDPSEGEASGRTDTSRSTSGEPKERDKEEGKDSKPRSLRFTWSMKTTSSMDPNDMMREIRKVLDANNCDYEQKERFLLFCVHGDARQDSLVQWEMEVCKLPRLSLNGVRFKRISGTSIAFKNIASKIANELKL

[9] = molecular target: Serine/threonine-protein kinase MARK1 (Homo sapiens) (UniProt Q9P0L2); settings: at 1 µM
[10] = molecular target: MAP/microtubule affinity-regulating kinase 3 (Homo sapiens) (UniProt P27448); settings: at 0.1 µM
Sequence of MAP/microtubule affinity-regulating kinase 3 (Homo sapiens) (P27448 whole entry, looked up): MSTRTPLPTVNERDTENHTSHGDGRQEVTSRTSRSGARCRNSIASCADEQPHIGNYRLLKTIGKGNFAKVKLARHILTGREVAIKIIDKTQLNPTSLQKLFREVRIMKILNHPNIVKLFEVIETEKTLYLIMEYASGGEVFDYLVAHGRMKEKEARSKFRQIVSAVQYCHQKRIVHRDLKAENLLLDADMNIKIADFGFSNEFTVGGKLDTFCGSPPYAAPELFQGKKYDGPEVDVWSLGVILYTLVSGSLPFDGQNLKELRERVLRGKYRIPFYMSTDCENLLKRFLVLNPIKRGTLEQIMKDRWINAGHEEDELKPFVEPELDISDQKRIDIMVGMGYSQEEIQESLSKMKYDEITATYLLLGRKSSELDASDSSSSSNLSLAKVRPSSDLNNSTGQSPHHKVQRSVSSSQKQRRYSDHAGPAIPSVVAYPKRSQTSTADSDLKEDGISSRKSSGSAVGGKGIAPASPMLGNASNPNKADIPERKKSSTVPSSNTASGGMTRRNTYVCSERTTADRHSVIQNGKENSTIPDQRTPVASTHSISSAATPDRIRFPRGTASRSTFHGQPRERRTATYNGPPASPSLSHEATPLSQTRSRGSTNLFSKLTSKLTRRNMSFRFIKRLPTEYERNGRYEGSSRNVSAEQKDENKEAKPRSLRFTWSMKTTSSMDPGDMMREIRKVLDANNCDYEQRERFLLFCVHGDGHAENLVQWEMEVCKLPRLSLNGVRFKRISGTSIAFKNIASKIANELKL

[11] = molecular target: MAP/microtubule affinity-regulating kinase 3 (Homo sapiens) (UniProt P27448); settings: at 1 µM
[12] = molecular target: T2, MAP/microtubule affinity-regulating kinase 4 (Homo sapiens) (UniProt Q96L34); settings: at 0.1 µM
T2 sequence (whole entry): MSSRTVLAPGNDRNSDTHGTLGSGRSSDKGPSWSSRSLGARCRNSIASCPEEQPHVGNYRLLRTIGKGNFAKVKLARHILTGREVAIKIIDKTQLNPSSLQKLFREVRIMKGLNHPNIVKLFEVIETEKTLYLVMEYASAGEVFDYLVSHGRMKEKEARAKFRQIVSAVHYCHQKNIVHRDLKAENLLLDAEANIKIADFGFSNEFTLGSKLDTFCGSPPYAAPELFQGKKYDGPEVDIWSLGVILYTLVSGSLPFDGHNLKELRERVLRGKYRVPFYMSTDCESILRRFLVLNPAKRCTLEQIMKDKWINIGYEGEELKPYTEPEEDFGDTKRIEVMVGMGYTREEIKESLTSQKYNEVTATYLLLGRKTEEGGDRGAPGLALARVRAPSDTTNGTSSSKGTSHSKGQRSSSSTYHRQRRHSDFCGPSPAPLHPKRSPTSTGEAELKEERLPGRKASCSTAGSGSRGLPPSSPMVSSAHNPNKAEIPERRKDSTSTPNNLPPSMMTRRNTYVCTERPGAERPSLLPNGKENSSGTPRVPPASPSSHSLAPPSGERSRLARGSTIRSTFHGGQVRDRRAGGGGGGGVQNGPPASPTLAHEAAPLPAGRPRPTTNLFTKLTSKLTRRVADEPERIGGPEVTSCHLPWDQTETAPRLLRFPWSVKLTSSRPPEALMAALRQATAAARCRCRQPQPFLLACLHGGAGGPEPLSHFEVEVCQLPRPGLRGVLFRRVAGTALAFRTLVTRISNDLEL

[13] = molecular target: T2, MAP/microtubule affinity-regulating kinase 4 (Homo sapiens); settings: at 1 µM
[14] = molecular target: Maternal embryonic leucine zipper kinase (Homo sapiens) (UniProt Q14680); settings: at 0.1 µM
Sequence of Maternal embryonic leucine zipper kinase (Homo sapiens) (Q14680 whole entry, looked up): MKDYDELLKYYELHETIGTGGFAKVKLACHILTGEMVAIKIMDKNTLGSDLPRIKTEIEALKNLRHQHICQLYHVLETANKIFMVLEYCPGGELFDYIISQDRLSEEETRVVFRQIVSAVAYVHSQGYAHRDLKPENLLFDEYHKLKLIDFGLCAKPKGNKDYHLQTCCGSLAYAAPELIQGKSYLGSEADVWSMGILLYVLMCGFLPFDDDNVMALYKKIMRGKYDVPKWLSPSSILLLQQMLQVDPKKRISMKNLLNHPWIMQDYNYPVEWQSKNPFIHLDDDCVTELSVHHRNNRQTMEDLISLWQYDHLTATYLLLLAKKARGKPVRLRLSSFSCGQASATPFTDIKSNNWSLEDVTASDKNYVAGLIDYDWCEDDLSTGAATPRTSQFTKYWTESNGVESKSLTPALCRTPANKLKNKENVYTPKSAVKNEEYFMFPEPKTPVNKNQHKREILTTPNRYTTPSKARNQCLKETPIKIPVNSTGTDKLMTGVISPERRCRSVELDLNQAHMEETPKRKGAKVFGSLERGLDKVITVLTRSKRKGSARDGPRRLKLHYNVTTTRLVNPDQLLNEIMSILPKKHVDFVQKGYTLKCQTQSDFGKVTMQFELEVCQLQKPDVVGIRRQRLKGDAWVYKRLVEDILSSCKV

[15] = molecular target: Maternal embryonic leucine zipper kinase (Homo sapiens) (UniProt Q14680); settings: at 1 µM
[16] = molecular target: MAP kinase-interacting serine/threonine-protein kinase 1 (Homo sapiens) (UniProt Q9BUB5); settings: at 0.1 µM
Sequence of MAP kinase-interacting serine/threonine-protein kinase 1 (Homo sapiens) (Q9BUB5 whole entry, looked up): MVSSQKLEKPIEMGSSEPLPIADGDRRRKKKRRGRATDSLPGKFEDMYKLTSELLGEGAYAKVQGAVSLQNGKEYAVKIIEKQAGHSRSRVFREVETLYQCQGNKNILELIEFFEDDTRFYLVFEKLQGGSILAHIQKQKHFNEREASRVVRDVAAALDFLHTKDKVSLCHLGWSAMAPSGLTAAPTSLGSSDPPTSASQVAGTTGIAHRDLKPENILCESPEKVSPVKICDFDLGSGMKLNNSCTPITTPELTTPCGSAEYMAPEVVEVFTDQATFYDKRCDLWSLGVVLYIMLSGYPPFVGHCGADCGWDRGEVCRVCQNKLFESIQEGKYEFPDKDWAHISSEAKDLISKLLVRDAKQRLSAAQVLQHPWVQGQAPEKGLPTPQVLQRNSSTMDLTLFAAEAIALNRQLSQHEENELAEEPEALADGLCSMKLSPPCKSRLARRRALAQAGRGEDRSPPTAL

[17] = molecular target: MAP kinase-interacting serine/threonine-protein kinase 1 (Homo sapiens) (UniProt Q9BUB5); settings: at 1 µM
[18] = molecular target: MAP kinase-interacting serine/threonine-protein kinase 2 (Homo sapiens) (UniProt Q9HBH9); settings: at 0.1 µM
Sequence of MAP kinase-interacting serine/threonine-protein kinase 2 (Homo sapiens) (Q9HBH9 whole entry, looked up): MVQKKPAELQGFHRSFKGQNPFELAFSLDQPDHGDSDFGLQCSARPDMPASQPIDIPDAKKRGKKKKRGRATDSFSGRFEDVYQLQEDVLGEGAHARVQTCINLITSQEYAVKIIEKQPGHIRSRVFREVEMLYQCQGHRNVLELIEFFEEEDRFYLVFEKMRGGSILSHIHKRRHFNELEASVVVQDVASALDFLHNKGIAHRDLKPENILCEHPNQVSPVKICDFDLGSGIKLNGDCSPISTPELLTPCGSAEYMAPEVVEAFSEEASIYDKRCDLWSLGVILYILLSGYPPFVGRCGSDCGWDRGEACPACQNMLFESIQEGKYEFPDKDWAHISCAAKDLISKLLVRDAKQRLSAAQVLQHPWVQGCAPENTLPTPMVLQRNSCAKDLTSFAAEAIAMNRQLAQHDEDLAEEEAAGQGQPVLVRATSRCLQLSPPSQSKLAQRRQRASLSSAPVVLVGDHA

[19] = molecular target: MAP kinase-interacting serine/threonine-protein kinase 2 (Homo sapiens) (UniProt Q9HBH9); settings: at 1 µM
[20] = molecular target: Serine/threonine-protein kinase MARK2 (Homo sapiens) (UniProt Q7KZI7); settings: at 0.1 µM;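 also: mean percent inhibition of PAR-1Balpha kinase activity, reported from the GSK PKIS screen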
Sequence of Serine/threonine-protein kinase MARK2 (Homo sapiens) (Q7KZI7 whole entry): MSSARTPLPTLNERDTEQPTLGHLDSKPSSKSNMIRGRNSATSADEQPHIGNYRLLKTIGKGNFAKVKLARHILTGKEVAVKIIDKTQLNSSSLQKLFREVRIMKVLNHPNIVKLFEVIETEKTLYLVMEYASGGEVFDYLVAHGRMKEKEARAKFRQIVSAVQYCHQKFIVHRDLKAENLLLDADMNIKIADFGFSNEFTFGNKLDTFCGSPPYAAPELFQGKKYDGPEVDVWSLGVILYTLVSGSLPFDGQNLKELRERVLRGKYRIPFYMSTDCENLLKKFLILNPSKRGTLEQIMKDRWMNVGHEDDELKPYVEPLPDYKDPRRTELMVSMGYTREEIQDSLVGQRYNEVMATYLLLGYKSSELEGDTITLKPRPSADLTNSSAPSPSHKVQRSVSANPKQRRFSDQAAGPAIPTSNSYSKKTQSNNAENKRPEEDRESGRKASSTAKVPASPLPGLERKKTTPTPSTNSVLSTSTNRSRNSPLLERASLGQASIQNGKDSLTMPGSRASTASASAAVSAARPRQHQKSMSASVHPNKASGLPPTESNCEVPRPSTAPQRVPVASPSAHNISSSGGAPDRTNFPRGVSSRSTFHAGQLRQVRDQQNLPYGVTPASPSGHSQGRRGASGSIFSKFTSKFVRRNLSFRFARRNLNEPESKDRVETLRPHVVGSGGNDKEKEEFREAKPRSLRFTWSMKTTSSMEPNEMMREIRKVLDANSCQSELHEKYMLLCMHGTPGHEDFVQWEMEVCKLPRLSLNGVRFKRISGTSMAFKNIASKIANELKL

Row | Structure (SMILES) | inhibition [1] | inhibition [2] | inhibition [3] | inhibition [4] | inhibition [5] | inhibition [6] | inhibition [7] | inhibition [8] | inhibition [9] | inhibition [10] | inhibition [11] | inhibition [12] | inhibition [13] | inhibition [14] | inhibition [15] | inhibition [16] | inhibition [17] | inhibition [18] | inhibition [19] | inhibition [20]
1 | O=C1NC(=O)C(c2cccc(Cl)c2)=C1Nc1ccc(Cl)c(C(=O)O)c1 | 3.41% | 0.79% | -4.18% | 1.73% | 1.21% | 2.96% | 3.57% | 2.35% | 3.49% | 3.32% | 8% | 0.26% | 1.44% | -0.69% | 3.67% | 3.32% | 5.32% | 2.61% | 4% | -2.87%
2 | Clc1ccc(CNc2nccc(-c3cnn4ncccc34)n2)cc1 | 11.8% | -0.21% | -0.19% | 3.88% | 3.81% | 7.41% | 7.89% | 1.55% | 1.16% | 0.99% | 2.59% | -0.78% | -0.74% | -0.99% | 16.4% | 1.08% | 6.48% | 1.92% | 10.7% | -0.61%
3 | Nc1nccc(-c2c(-c3ccc(F)cc3)ncn2C2CCC(O)CC2)n1 (stereo not given) | -0.38% | -1.66% | 5.59% | -1.26% | -1.57% | 30% | 36.4% | -0.13% | 0.51% | -1.63% | 0.22% | 0.43% | 1.28% | -3.21% | 1.19% | 0.34% | 0.48% | 0.18% | 0.46% | 1.84%
4 | COc1cc2ncn(-c3cc(OCCc4ccccc4)c(C(N)=O)s3)c2cc1OC | 1.51% | 0.43% | 0.05% | 0.61% | 1.03% | 2.1% | 4.28% | 3.11% | 3.45% | 3.88% | 1.74% | 0.87% | 0.86% | 3.07% | 1.31% | 2% | 6.3% | 0.86% | 12.8% | 1%
5 | NS(=O)(=O)c1ccc(Nc2cc(-c3ccc(O)c(F)c3)n[nH]2)cc1 | -3.49% | 2.54% | -2.22% | -1.97% | -1.79% | -0.95% | -0.99% | 0.41% | 8.64% | 0.26% | 4.97% | 1.26% | 11.7% | -5.49% | 39.3% | -0.77% | 6.93% | 0.26% | 7.33% | 0.4%
6 | COc1ccc2cc(-c3c(-c4ccncc4)nc(-c4ccc([S+](C)[O-])cc4C)n3C)ccc2c1 (stereo not given) | -9.4% | -1.12% | 5.6% | -3.43% | -3.96% | -6.68% | -5.38% | -1.01% | -1.81% | 0.61% | -1.9% | -0.17% | -0.24% | 0.29% | 0.51% | 5.22% | 10% | 0.98% | 3.96% | -1.24%
